# Results: PubChem BioAssay (EPA / NIEHS)
# Results filed as inconclusive are left out. The source made the active and inactive calls. How the source made its calls: active means hit-call score of the fitted dose curve at least 0.9, where 1 is the maximum; inconclusive means response in the unintended direction; inactive means score below 0.9.
# System: guinea pig Histamine Receptor (H2), gene 100729734
# Assay: NVS_GPCR_gH2: NovaScreen (NVS) G Protein-Coupled Receptor Assay for guinea pig Histamine Receptor (H2) (AID 2283342)
# Procedure, shortened: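 Guinea pig striatal membrane preparation with specific radioligand; bound counts measured by filtration and scintillation 1 h post-dosing, DMSO as baseline. Chemicals passing a 25 uM duplicate screen were titrated to a 50 uM maximum.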
SMILES,outcome,AC50
Cn1c(-c2ccccc2)cc(-c2ccccc2)[n+]1C,inactive,
CCNP(=S)(OC)O/C(C)=C/C(=O)OC(C)C (centres undefined),,16.1 µM (active)
CC(C)(C)C(=O)C(Oc1ccc(Cl)cc1)n1cncn1 (centres undefined),inactive,
CSC(=O)c1c(C(F)F)nc(C(F)(F)F)c(C(=O)SC)c1CC(C)C,inactive,

# System: NCBI gene 100848466
# Assay: NVS_NR_bPR: NovaScreen (NVS) Nuclear Receptor Binding Assay for bovine Progextron Receptor (PR) (AID 2283343);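 on AC50: actives lower bound radioligand signal below DMSO meaning displacement of the label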
# Procedure, shortened: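 Scintillation counts of bound radioligand were read 18 hours after chemical addition to membranes extracted from bovine uterus. Displacement was scored as loss of signal relative to DMSO controls. Screening began at 25 uM in duplicate.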
SMILES,outcome,AC50
CC1(C)C(C=C(Cl)Cl)C1C(=O)OC(C#N)c1cccc(Oc2ccccc2)c1 (centres undefined),inactive,
CCN(CC)c1nc(C)cc(OP(=S)(OC)OC)n1,,18.5 µM (active)
N#Cc1c(Cl)cccc1Cl,inactive,
COP(=S)(OC)Oc1ccc([N+](=O)[O-])c(C)c1,,14.8 µM (active)
CC(C)(C)C(=O)C(Oc1ccc(Cl)cc1)n1cncn1 (centres undefined),inactive,
CC(C)=CC1C(C(=O)OCc2coc(Cc3ccccc3)c2)C1(C)C (centres undefined),,25 µM (active)
COCC(=O)N(c1c(C)cccc1C)C(C)C(=O)OC (centres undefined),inactive,
N#Cc1c[nH]cc1-c1cccc2c1OC(F)(F)O2,inactive,
O=C1C2CC=CCC2C(=O)N1SC(Cl)(Cl)Cl (centres undefined),inactive,

# Target: human Constitutive Androstane Receptor (CAR), NR1I3 (gene 9970) (UniProt Q14994)
# Assay: NVS_NR_hCAR_Antagonist: NovaScreen (NVS) Nuclear Receptor Binding Assay for human Constitutive Androstane Receptor Antagonism (CAR) (AID 2283344)
# Procedure, shortened: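 Single 25 uM duplicate primary screen, with concentration-series follow-up on actives. Cell-free binding format run in antagonist mode, TR-FRET signal taken 1 h post-dose; activity is signal loss relative to DMSO.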
# Sequence of human Constitutive Androstane Receptor (CAR), NR1I3 (gene 9970) (Q14994 whole entry, looked up): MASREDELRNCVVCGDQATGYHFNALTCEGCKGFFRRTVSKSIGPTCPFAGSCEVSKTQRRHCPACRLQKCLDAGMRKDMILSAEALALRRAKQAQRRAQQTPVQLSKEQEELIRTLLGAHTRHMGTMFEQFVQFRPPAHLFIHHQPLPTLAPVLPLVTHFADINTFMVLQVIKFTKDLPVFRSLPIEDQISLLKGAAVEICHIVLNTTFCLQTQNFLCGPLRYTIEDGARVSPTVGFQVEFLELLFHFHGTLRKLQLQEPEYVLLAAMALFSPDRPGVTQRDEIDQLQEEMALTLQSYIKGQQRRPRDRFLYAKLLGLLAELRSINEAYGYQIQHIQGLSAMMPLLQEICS
SMILES,outcome,AC50
CCC(C)n1c(=O)[nH]c(C)c(Br)c1=O (centres undefined),inactive,
N#Cc1c(Cl)cccc1Cl,inactive,
CNC(=O)Oc1cccc2ccccc12,inactive,
CCOP(=O)(OCC)Oc1nc(Cl)c(Cl)cc1Cl,,16.1 µM (active)
COP(=S)(OC)Oc1ccc([N+](=O)[O-])c(C)c1,inactive,
CC(C)(C)C(=O)C(Oc1ccc(Cl)cc1)n1cncn1 (centres undefined),inactive,
CCCCOCN(C(=O)CCl)c1c(CC)cccc1CC,,14.6 µM (active)
CC(C)=CC1C(C(=O)OCc2coc(Cc3ccccc3)c2)C1(C)C (centres undefined),inactive,
CC(C)Oc1cccc(NC(=O)c2ccccc2C(F)(F)F)c1,inactive,
COCC(=O)N(c1c(C)cccc1C)C(C)C(=O)OC (centres undefined),inactive,
CCOc1cc(C(C)(C)C)ccc1C1COC(c2c(F)cccc2F)=N1 (centres undefined),inactive,
O=C1C2CC=CCC2C(=O)N1SC(Cl)(Cl)Cl (centres undefined),inactive,

# Target: bovine Estrogen Receptor (ER), ESR1 (gene 407238) (UniProt P49884)
# Assay: NVS_NR_bER: NovaScreen (NVS) Nuclear Receptor Binding Assay for bovine Estrogen Receptor (ER) (AID 2283345);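 further: actives lower the bound radioligand count which means they displace the ER ligand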
# Procedure, shortened: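 Cell-free radioligand binding with bovine uterine membrane extracts, read 18 hours after dosing by scintillation counting. Loss of signal versus DMSO baseline indicates displacement. Primary screen run in duplicate at 25 uM, actives followed in concentration series.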
# Sequence of bovine Estrogen Receptor (ER), ESR1 (gene 407238) (P49884 whole entry, looked up): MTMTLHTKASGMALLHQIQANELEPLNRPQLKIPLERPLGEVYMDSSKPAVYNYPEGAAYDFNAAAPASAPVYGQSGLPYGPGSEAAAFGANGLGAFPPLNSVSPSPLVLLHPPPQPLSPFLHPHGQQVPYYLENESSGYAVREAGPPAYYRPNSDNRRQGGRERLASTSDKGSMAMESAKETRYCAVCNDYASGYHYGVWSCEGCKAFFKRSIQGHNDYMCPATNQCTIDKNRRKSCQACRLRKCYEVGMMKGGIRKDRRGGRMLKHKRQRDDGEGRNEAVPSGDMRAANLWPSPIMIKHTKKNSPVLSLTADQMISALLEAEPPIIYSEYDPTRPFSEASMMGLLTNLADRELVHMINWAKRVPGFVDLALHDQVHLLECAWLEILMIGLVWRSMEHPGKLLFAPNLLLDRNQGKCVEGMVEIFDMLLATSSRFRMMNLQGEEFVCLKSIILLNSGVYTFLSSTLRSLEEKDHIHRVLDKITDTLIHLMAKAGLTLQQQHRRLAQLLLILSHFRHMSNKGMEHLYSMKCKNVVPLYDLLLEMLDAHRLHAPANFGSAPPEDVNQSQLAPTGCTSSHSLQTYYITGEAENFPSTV
row,SMILES,outcome
1,CC1(C)C(C=C(Cl)Cl)C1C(=O)OC(C#N)c1cccc(Oc2ccccc2)c1 (centres undefined),inactive
2,N#Cc1c(Cl)cccc1Cl,inactive
3,OC(c1ccc(Cl)cc1)(c1ccc(Cl)cc1)C(Cl)(Cl)Cl,inactive
4,COP(=S)(OC)Oc1ccc([N+](=O)[O-])c(C)c1,inactive
5,CC(C)(C)C(=O)C(Oc1ccc(Cl)cc1)n1cncn1 (centres undefined),inactive
6,CC(C)=CC1C(C(=O)OCc2coc(Cc3ccccc3)c2)C1(C)C (centres undefined),inactive
7,O=c1n(Cl)c(=O)n(Cl)c(=O)n1Cl,inactive
8,CC(C)Oc1cccc(NC(=O)c2ccccc2C(F)(F)F)c1,inactive
9,N#Cc1c[nH]cc1-c1cccc2c1OC(F)(F)O2,inactive
